# According to PubChem BioAssay (NCATS):
# Inconclusive results are not listed. Where a structure was tested more than once in an assay, its records may differ in their call. Activity calls are given as the source filed them. The call rests on the fitted dose curve; in most records, active means well fitted inhibition curve with a large enough effect; inconclusive means small, poorly fitted or top-dose-only effect; inactive means flat fitted curve, though single readings scatter.
# Test system: MCC-26
# Assay: qHTS assay to identify novel small-molecules to repurpose for Merkel cell carcinoma treatment (AID 1296009); further: nearly all actives have a fitted effect of over 60% in size
# Settings: MCC and control cell lines, CellTiter-Glo viability, 72 h; series mostly up to 46 µM; activity change, negative = cytotoxicity: at the top concentration
# Excerpt: MCC is a rare and aggressive neuroendocrine skin cancer with limited treatment options. Approximately 80% of MCCs have the Merkel cell polyomavirus (MCPyV) DNA integrated into the host genome (virus-positive: VP-MCC) and viral oncogenes drive oncogenesis. The remaining MCCs are virus-negative (VN-MCC) and are caused by UV mutagenesis. To identify novel treatments for VP-MCC and/or VN-MCC we screened three VP-MCC cell lines (WAGA, MKL-1, MKL-2), three VN-MCC cell lines (MCC-13, MCC-26, UISO), and four immortalized, non-transformed control cell lines (HaCaT, HEK293T, CRL7250, NIH-3T3) against ~2,400 compounds in the NCGC Pharmaceutical Collection (NPC) and ~1,900 compounds in the Mechanism Interrogation PlatE (MiPE). Using cell viability as a readout (CellTiter-Glo assay) we found both overlapping and distinct drugs that can be repurposed for the treatment of VP-MCC and VN-MCC.
# A high-throughput screen was conducted in 1536-well white flat bottom plates (Corning) on a Kalypsys robotic system. Cell lines WAGA, MKL-1, MKL-2, MCC-13, MCC-26, UISO, HaCaT, HEK293T, CRL7250, and NIH-3T3 were screened against 2 small molecule annotated drug libraries NPC and MIPE in dose response (8 and 11 pt. respectively) measuring cell viability after 72 hours of incubation. […] A 1,536 pintool (Kalypsys) was used to transfer 23 nL of compound in DMSO to the 1,536-well assay plates. After 72 hr incubation at 37 degree celsius, 2.5 uL of CellTiter-Glo (Promega) was dispensed into each well using a BiorapTR. Plates were incubated at room temperature for 10 min, transferred to a ViewLux (PerkinElmer) and the luminescence was recorded using an exposure time of 2 seconds. Relative luminescence units (RLUs) were normalized to in-plate controls (no cells as a positive (cytotoxicity) control, DMSO as negative control) and the normalized data was processed using NCATS in-house software.
# On the % scale 0 is the no-effect control and ±100 the full control effect; potency means the concentration at half of the fitted maximal effect.
Structure (SMILES),"activity change, negative = cytotoxicity",Potency
CN1C[C@H](CNC(=O)OCc2ccccc2)C[C@@H]2c3cccc4c3c(cn4C)C[C@H]21,-8.56% (inactive),
CC(C)(N)Cc1ccc(Cl)cc1,7.09% (inactive),
CNCC(O)c1ccc(O)cc1 (stereo not given),,inactive
CC(C)=CCOc1c2occc2cc2ccc(=O)oc12,-0.193% (inactive),
C[C@]12CC[C@H]3[C@@H](CCC4=CC(=O)CC[C@@H]43)[C@@H]1CC[C@@H]2OC(=O)CCc1ccccc1,4% (inactive),
Cn1c(CCCC(=O)O)nc2cc(N(CCCl)CCCl)ccc21,,inactive
O=[N+]([O-])c1cc([As](=O)(O)O)ccc1O,8.69% (inactive),
N[C@@H](Cc1ccc(N(CCCl)CCCl)cc1)C(=O)O,-23.1% (inactive),
C[C@@H]1O[C@@H](O[C@H]2C[C@@H](O)[C@]3(CO)[C@H]4[C@H](O)C[C@]5(C)[C@@H](C6=CC(=O)OC6)CC[C@]5(O)[C@@H]4CC[C@]3(O)C2)[C@H](O)[C@H](O)[C@H]1O,,235 nM (active)
Cc1cccc(C)c1NC(=O)CN1CCCC1=O,,inactive
Cc1cc(SCc2sc(-c3ccc(C(F)(F)F)c(F)c3)nc2C)ccc1OCC(=O)O,-5.06% (inactive),
O=C1NCN(c2ccccc2)C12CCN(CC1COc3ccccc3O1)CC2 (stereo not given),-16.4% (inactive),
CCN(C(C)=O)c1cccc(-c2ccnc3c(C#N)cnn23)c1,-2.52% (inactive),
CC1OC(C)OC(C)O1 (stereo not given),8.22% (inactive),
CCC1(C2=NCCN2)Cc2ccccc2O1 (stereo not given),6.92% (inactive),
CC(=O)Nc1cc([As](=O)(O)O)ccc1O,13.6% (inactive),
Oc1cccc2cccnc12,,21.7 µM (active) and inactive
CCC(C(N)=O)N1CCCC1=O (stereo not given),-0.836% (inactive),
C=CCN1CC[C@]23c4c5ccc(O)c4O[C@H]2C(=O)CC[C@@]3(O)[C@H]1C5,13.4% (inactive),
CCN(CC)CCOC(=O)C(O)(c1ccccc1)c1ccccc1,-3.56% (inactive),

Structure (SMILES),"activity change, negative = cytotoxicity",Potency
CNC(=O)c1ccc(N2C(=S)N(c3ccc(C#N)c(C(F)(F)F)c3)C(=O)C23CCC3)cc1F,-5.97% (inactive),
N[C@@H]1C[C@H]1c1ccccc1,-4.98% (inactive),
CC[N+](CC)(CC)CC,7.22% (inactive),
NN=C(N)N,6.66% (inactive),
CN(C)CCN(C)CCc1ccc(Cl)c(Cl)c1,-10.1% (inactive),
Cc1ccc2c(c1)C1CN(C)CCC1N2 (stereo not given),-9.27% [at 16.1 µM] (inactive),
Cc1ncc(CNC(=O)N(CCCl)N=O)c(N)n1,-12.2% (inactive),
Nc1ccncc1,6.59% (inactive),
C#CCOC(C(=O)OCCN(C)C)(c1ccccc1)c1ccccc1,8.43% (inactive),
CCC(=O)C(CC(C)N(C)C)(c1ccccc1)c1ccccc1 (stereo not given),-25.7% [at 92.7 µM] (inactive),
O=C1CC[C@@]2(O)[C@H]3Cc4ccc(O)c5c4[C@@]2(CCN3CC2CC2)[C@H]1O5,,inactive
COc1ccc(C(CN(C)C)C2(O)CCCCC2)cc1 (stereo not given),,inactive
OCCOc1ccccc1,3.96% (inactive),
CC(C)=CC1C(C(=O)OCc2cccc(Oc3ccccc3)c2)C1(C)C (stereo not given),7.09% (inactive),
CC[C@@H](CO)NC(=O)[C@@H]1C=C2c3cccc4[nH]cc(c34)C[C@H]2N(C)C1,-12.5% (inactive),
O=C(NC(O)C(Cl)(Cl)Cl)NC(O)C(Cl)(Cl)Cl (stereo not given),9.74% (inactive),
CN1CCN(C(=O)O[C@H]2c3nccnc3C(=O)N2c2ccc(Cl)cn2)CC1,,inactive
COc1ccc2c(c1OC)CN1CCc3cc4c(cc3C1C2)OCO4 (stereo not given),,inactive
O=P1(NCCCl)OCCCN1CCCl (stereo not given),,inactive
O=C(O)c1ccc2[nH]cc(CCCCN3CC=C(c4ccccc4)CC3)c2c1,-7.65% (inactive),
